Values joined by “and” are separate entries in the source; they are usually repeats but may differ in a detail not shown here. Equal values may be shown once. Among all 5,500 compounds or so, about 2,000 (36%) were called active. Roughly 18% stayed inconclusive and do not appear here. Cut-off read from the data, not from the text of the source: active = normalized growth mostly below about 0.91 (no sharp cut-off); inconclusive = no clear call, values can overlap the other calls; inactive = mostly above about 0.92. This is one part of the list.
Experiment: chemical genetic growth profiling, strain panel (AID 1159580);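 note: tested at 20 µM; growth read once vehicle control cultures reached saturation at 30 °C; 1 = growth at the plate median or of vehicle wells; lower values mean less growth of the strain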
Conditions: S. cerevisiae deletion strains, growth OD
[1] = locus YDL101C, strain DUN1, active compounds read low
[2] = locus YGR078C, strain PAC10, active compounds read low
[3] = locus YGR229C, strain SMI1, active compounds read low
[4] = locus YHR030C, strain SLT2, active compounds read low
[5] = locus YJR075W, strain HOC1, active compounds read low
[6] = locus YMR263W, strain SAP30, active compounds read low
[7] = locus YMR307W, strain GAS1, active compounds read low
[8] = locus YNL153C, strain GIM3, active compounds read low
[9] = locus YNL322C, strain KRE1, active compounds read low
[10] = locus YPL055C, strain LGE1, active compounds read low
[11] = locus YAR019C, strain CDC15, active compounds read low
[12] = locus YBL105C, strain PKC1, active compounds read low
[13] = locus YBR135W, strain CKS1, active compounds read low
[14] = locus YBR136W, strain MEC1, active compounds read low
[15] = locus YBR160W, strain CDC28, active compounds read low
[16] = locus YDL017W, strain CDC7, active compounds read low
[17] = locus YDL028C, strain MPS1, active compounds read low
[18] = locus YDL108W, strain KIN28, active compounds read low
[19] = locus YDL132W, strain cdc53, active compounds read low
[20] = locus YDL214C, strain PRR2, active compounds read low
[21] = locus YDR052C, strain DBF4, active compounds read low
[22] = locus YDR054C, strain cdc34, active compounds read low
[23] = locus YDR226W, strain ADK1, active compounds read low
[24] = locus YDR477W, strain SNF1, active compounds read low
[25] = locus YER123W, strain YCK3, active compounds read low
[26] = locus YER133W, strain GLC7, active compounds read low
[27] = locus YFL009W, strain cdc4, active compounds read low
[28] = locus YFL029C, strain CAK1, active compounds read low
[29] = locus YFR003C, strain YPI1, active compounds read low
[30] = locus YFR019W, strain FAB1, active compounds read low
[31] = locus YFR028C, strain CDC14, active compounds read low
[32] = locus YGR040W, strain KSS1, active compounds read low
[33] = locus YGR052W, strain FMP48, active compounds read low
[34] = locus YGR092W, strain DBF2, active compounds read low
[35] = locus YHR079C, strain IRE1, active compounds read low
[36] = locus YHR082C, strain KSP1, active compounds read low
[37] = locus YHR205W, strain SCH9, active compounds read low
[38] = locus YIL147C, strain SLN1, active compounds read low
[39] = locus YJL095W, strain BCK1, active compounds read low
[40] = locus YJL128C, strain PBS2, active compounds read low
[41] = locus YJL157C, strain FAR1, active compounds read low
[42] = locus YJR016C, strain ILV3, active compounds read low
[43] = locus YJR066W, strain TOR1 (second series), active compounds read low
[44] = locus YJR066W, strain TOR1, active compounds read low
[45] = locus YKL048C, strain ELM1, active compounds read low
[46] = locus YKL067W, strain YNK1, active compounds read low
[47] = locus YKL101W, strain HSL1, active compounds read low
[48] = locus YKL193C, strain SDS22, active compounds read low
[49] = locus YKL203C, strain TOR2, active compounds read low
[50] = locus YLR113W, strain HOG1, active compounds read low
[51] = locus YLR133W, strain CKI1, active compounds read low
[52] = locus YLR403W, strain SFP1, active compounds read low
[53] = locus YML070W, strain DAK1, active compounds read low
[54] = locus YMR001C, strain CDC5, active compounds read low
[55] = locus YMR205C, strain PFK2 (second series), active compounds read low
[56] = locus YMR277W, strain FCP1, active compounds read low
[57] = locus YNL006W, strain LST8, active compounds read low
[58] = locus YNL020C, strain ARK1, active compounds read low
[59] = locus YNL161W, strain CBK1, active compounds read low
[60] = locus YNL183C, strain NPR1, active compounds read low
[61] = locus YNL207W, strain RIO2, active compounds read low
[62] = locus YNL222W, strain SSU72, active compounds read low
[63] = locus YNL307C, strain MCK1 (second series), active compounds read low
[64] = locus YOL078W, strain AVO1, active compounds read low
[65] = locus YOL136C, strain PFK27, active compounds read low
[66] = locus YOR061W, strain CKA2, active compounds read low
[67] = locus YOR119C, strain RIO1, active compounds read low
[68] = locus YOR231W, strain MKK1, active compounds read low
[69] = locus YOR329C, strain SCD5, active compounds read low
[70] = locus YPL031C, strain PHO85, active compounds read low
[71] = locus YPL153C, strain RAD53, active compounds read low
[72] = locus YPL204W, strain HRR25, active compounds read low
[73] = locus YPL209C, strain IPL1, active compounds read low
[74] = locus YPL256C, strain CLN2, active compounds read low
[75] = locus YPR025C, strain CCL1, active compounds read low
[76] = locus YPR106W, strain ISR1, active compounds read low
[77] = locus YPR111W, strain DBF20, active compounds read low
[78] = strain NNK1, active compounds read low
[79] = strain TSCII, active compounds read low

Measured: normalized growth

CC(=O)c1csc([N+](=O)[O-])c1
inactive: locus YAL013W, strain DEP1, active compounds read low 1.01 | locus YBR229C, strain ROT2, active compounds read low 1.02 | [1] 0.951 | locus YDL134C, strain PPH21, active compounds read low 1 | locus YDR150W, strain NUM1, active compounds read low 0.921 | locus YEL061C, strain CIN8, active compounds read low 1.02 | [2] 0.975 | [3] 1.01 | [4] 1.08 | locus YHR087W, strain rtc3, active compounds read low 1.02 | locus YJL187C, strain SWE1, active compounds read low 0.983 | locus YJR043C, strain POL32, active compounds read low 1 | [5] 0.99 | locus YKL190W, strain CNB1, active compounds read low 1.01 | locus YLR039C, strain RIC1, active compounds read low 1 | locus YLR058C, strain SHM2 (second series), active compounds read low 0.998 | locus YLR085C, strain ARP6, active compounds read low 0.89 | locus YLR262C, strain YPT6, active compounds read low 0.976 | locus YML094W, strain GIM5, active compounds read low 1.02 | locus YMR219W, strain ESC1, active compounds read low 0.996 | [6] 1.01 | [7] 1.03 | [8] 0.947 | locus YNL298W, strain CLA4 (second series), active compounds read low 1.02 | [9] 1.01 | locus YNR030W, strain Alg12, active compounds read low 1.02 | [10] 0.996 | locus YPL241C, strain CIN2, active compounds read low 1.09 | locus YPR135W, strain CTF4, active compounds read low 0.988

O=C(NCc1ccc(F)c(Cl)c1)Nc1csc([N+](=O)[O-])c1
inactive: [11] 0.984 | [12] 0.979 | [13] 0.987 | [14] 0.965 | [15] 0.981 | [16] 0.981 | [17] 0.98 | [1] 0.984 | [18] 0.975 | [19] 0.989 | [20] 0.975 | [21] 0.985 | [22] 0.989 | [23] 0.986 | [24] 0.977 | [25] 0.917 | [26] 0.965 | [27] 0.989 | [28] 0.967 | [29] 0.984 | [30] 0.951 | [31] 0.977 | [32] 0.976 | [33] 1.02 | [34] 0.96 | [4] 0.906 | [35] 0.958 | [36] 0.99 | [37] 0.932 | [38] 0.983 | [39] 0.963 | [40] 0.957 | [41] 0.987 | [42] 0.99 | [43] 0.952 | [44] 0.987 | [45] 0.98 | [46] 0.973 | [47] 0.947 | [48] 0.987 | [49] 1.03 | [50] 0.922 | [51] 0.962 | [52] 0.948 | [53] 0.938 | [54] 0.99 | [55] 0.962 | [56] 0.991 | [57] 0.993 | [58] 0.972 | [59] 0.983 | [60] 0.957 | [61] 0.981 | [62] 0.988 | [63] 0.973 | [64] 0.983 | [65] 0.942 | [66] 0.966 | [67] 1.01 | [68] 0.939 | [69] 0.981 | [70] 0.983 | [71] 0.969 | [72] 0.981 | [73] 0.981 | [74] 0.916 | [75] 0.989 | [76] 0.978 | [77] 0.977 | [78] 0.99 | [79] 0.981

O=C(Nc1ccc(Cl)cc1)c1csc([N+](=O)[O-])c1
active: [4] 0.583 | [50] 0.596 | [74] 0.712
inactive: [11] 0.92 | [12] 0.93 | [13] 0.931 | [14] 0.927 | [15] 0.933 | [16] 0.938 | [17] 0.922 | [1] 0.943 | [18] 0.929 | [19] 0.908 | [20] 0.874 | [21] 0.936 | [22] 0.901 | [23] 0.923 | [24] 0.803 | [25] 0.795 | [26] 0.764 | [27] 0.913 | [28] 0.919 | [29] 0.924 | [30] 0.918 | [31] 0.915 | [32] 0.797 | [33] 0.826 | [34] 0.545 | [35] 0.764 | [36] 0.891 | [37] 0.786 | [38] 0.923 | [39] 0.697 | [40] 0.935 | [41] 0.827 | [42] 0.926 | [43] 0.752 | [44] 0.759 | [45] 0.874 | [46] 0.894 | [47] 0.894 | [48] 0.92 | [49] 0.857 | [51] 0.873 | [52] 0.79 | [53] 0.832 | [54] 0.92 | [55] 0.862 | [56] 0.914 | [57] 0.921 | [58] 0.863 | [59] 0.933 | [60] 0.829 | [61] 0.908 | [62] 0.919 | [63] 0.818 | [64] 0.923 | [65] 0.861 | [66] 0.882 | [67] 0.86 | [68] 0.825 | [69] 0.924 | [70] 0.773 | [71] 0.795 | [72] 0.757 | [73] 0.926 | [75] 0.929 | [76] 0.94 | [77] 0.925 | [78] 0.944 | [79] 0.928

c1ccc(C2CN3CCSC3=N2)cc1 (configuration not stated)
inactive: locus YAL040C, strain CLN3, active compounds read low 0.985 and 1 | locus YCL061C, strain MRC1 (second series), active compounds read low 0.997 and 1.02 | locus YDR363W, strain ESC2, active compounds read low 1.02 and 1.04 | locus YER002W, strain NOP16, active compounds read low 0.991 and 1.03 | [2] 1 | [3] 1.04 | [5] 1.04 and 1.01 | [6] 1.01 | [7] 1.02 and 1 | [8] 1.02 | locus YNL175C, strain NOP13, active compounds read low 0.984 and 1 | locus YNL197C, strain WHI3, active compounds read low 0.977 and 1.01 | locus YNL224C, strain SQS1, active compounds read low 0.999 and 1.01 | [9] 1.02 | locus YOR083W, strain WHI5 (second series), active compounds read low 0.983 and 1.03 | [10] 1.05
